The source of these data is PubChem BioAssay (NCATS).

Inconclusive results are not listed. Where a call stands in place of a potency, no number is given. The source made the active and inactive calls. Calls come from the whole dose curve; as a rule, active = well fitted inhibition curve with a large enough effect; inconclusive = small, poorly fitted or top-dose-only effect; inactive = flat fitted curve, though single readings scatter.
Potency is the fitted concentration of half-maximal effect.

A short description of the experiment: P-glycoprotein substrates identified in KB-8-5-11 adenocarcinoma cell line, qHTS therapeutic library screen (AID 1346987). Note: nearly all actives have a fitted effect of over 65% in size. Particulars: KB-8-5-11 (P-gp overexpressing) viability, CellTiter-Glo, 72 h; series mostly up to 44.5 µM. A digest of the protocol:
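Human cervical adenocarcinoma KB-8-5-11 cells, selected in colchicine to over-express P-gp and assayed without it, were exposed for 72 h to titrated compounds. An ATP-based luminescent viability signal gave AC50.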
On to `O=C(O)c1cccc(C(=O)CCC2OC(n3cnc4c(=O)[nH]cnc43)C(O)C2O)c1` (stereo not drawn), for which the Potency entry was “inactive”.
Turning to `C[C@@H]1C[C@@H](O)[C@@]23CO[C@]2(CO)CCC[C@@H]3[C@@]12C[C@@H](c1ccoc1)OC2=O`, the Potency result was “inactive”.
The same measure, in the same setting: for `C=CC(C)(O)C1CC2C3(C)CCCC(C)(C)C3C(O)C(O)C2(C)O1` (stereo not drawn) the value was “inactive”; for `CC(=O)O[C@H]1[C@H](OC(=O)C(C)C)[C@]2(C)OC3(CC[C@]2(C)[C@H]2CCC[C@]4(CO4)[C@]12C)COC(=O)C3` (stereo partly drawn), “inactive”.
For `C/C=C1/C[N+](C)([O-])C2Cc3c([nH]c4ccccc34)C(=O)CC1C2C(=O)OC` (stereo not drawn), the Potency entry was “inactive”.
The same measure, in the same setting: for `CC12CC34CC(O)C5C(CO)(CO)CC(=O)CC5(C)C3CC1C2C4` (stereo not drawn) the value was “inactive”; for `CCC1OC(=O)C(C)CC(C)C(=O)/C(C)=C/C(C)C(=O)/C=C/C1(C)O` (stereo not drawn), “inactive”; for `O=C(O)c1cc(C(F)(F)F)ccc1N1CC[C@H](OCc2ccccn2)C1`, “inactive”.
For `C=C(CCO)C(=O)OCC1OCC(OC(=O)C(=C)CCO[C@@H]2O[C@H](CO)[C@@H](O)[C@H](O)[C@H]2O)C(O)C1O` (stereo partly drawn), the Potency result is “inactive”.
The same measure, in the same setting: for `CC(=O)OC(C)C(C)(O)C(=O)O[C@@H]1CC[C@]2(C)CC(=O)C(=C(C)C)C[C@H]2[C@]1(C)OC(C)=O` (stereo partly drawn) the value was “inactive”.
Take `CC(=O)c1ccc(O[C@@H]2O[C@H](CO[C@@H]3OC[C@@H](O)[C@H](O)[C@H]3O)[C@@H](O)[C@H](O)[C@H]2O)cc1`: the Potency result was “inactive”.
`CC1(C)CC[C@]2(C(=O)O[C@@H]3O[C@H](CO)[C@@H](O)[C@H](O)[C@H]3O)CC[C@]3(C)C(=CCC4[C@@]5(C)CC[C@H](OC6OC(C(=O)O)C(OC7OC(CO)C(O)C(O)C7O)C(O)C6O)C(C)(C)C5CC[C@]43C)C2C1` (stereo partly drawn): the activity change, negative = cytotoxicity is 9.04% [at 9.29 µM] (inactive).
With `Cc1c(C)c(NCC(=O)N(C)C2CCN(Cc3ccc(C(N)=O)cc3)CC2)c(C)c(C)c1N`, the Potency result is “inactive”.
Turning to `Cc1cc(Cn2cnc3c2CC(C(=O)O)N(C(=O)C(c2ccccc2)c2ccccc2)C3)ccc1N(C)C` (stereo not drawn), the Potency result is “inactive”.
Consider `COC(=O)C1C(c2ccc(O)cc2)C(C(=O)O)C1c1ccc(O)cc1` (stereo not drawn), for which the Potency entry is “inactive”.
The same measure, in the same setting: for `C/C=C(/C)C(=O)O[C@H]1C[C@]2(C)O[C@@H]2[C@@H](OC(C)=O)[C@@]2(C)CC[C@@](O)(C(C)C)[C@H]12` the value was “inactive”; for `O=C(OCC1OC(Oc2ccc(O)cc2COC(=O)C2(O)C(O)CCC(=O)C2OC(=O)C2C=CCC2)C(OC(=O)C2C=CCC2)C(O)C1O)C1C=CCC1` (stereo not drawn), “inactive”.
Take `CC[C@H]1OC(=O)[C@H](C)[C@@H](O[C@H]2C[C@@](C)(OC)[C@@H](O)[C@H](C)O2)C(C)[C@@H](O[C@@H]2O[C@H](C)C[C@H](N(C)C)[C@H]2O)[C@](C)(O)C[C@@H](C)CN(C)[C@H](C)[C@@H](O)[C@]1(C)O` (stereo partly drawn): the Potency entry is “inactive”.
`CC(C)=CCc1c(O)cc2oc3cc(C)cc(O)c3c2c1C`: the Potency entry was “inactive”.
With `CC1(C)C2CC[C@@]34CC(CC[C@H]3[C@]2(C)CC[C@@H]1O[C@@H]1O[C@H](CO)[C@@H](O)[C@H](O)[C@H]1O)[C@](C)(O)C4` (stereo partly drawn), the Potency entry is “inactive”.
With `COc1cc(O[C@@H]2O[C@H](CO[C@H]3OC[C@](O)(CO)[C@H]3O)[C@@H](O)[C@H](O)[C@H]2O)cc(OC)c1O`, the Potency entry was “inactive”.
For `Cc1nc2cc(-c3cc(F)cc(C#N)c3)ccc2s1`, the Potency entry was “inactive”.
Turning to `CC(=O)O[C@@H]1C(=O)C(C)=C(CCC(C)CC(=O)O)[C@@]2(C)CCCC(C)(C)C12` (stereo partly drawn), the Potency entry was “inactive”.
Regarding `COc1cc(C2OCC3(O)C(c4ccc(O[C@@H]5O[C@H](CO)[C@@H](O)[C@H](O)[C@H]5O)c(OC)c4)OCC23O)ccc1O` (stereo partly drawn), the Potency result is “inactive”.
For `CC1CCC23COC(=O)C2=CC(O)CC3C1(C)CCc1ccoc1` (stereo not drawn), the Potency result was “inactive”.
Consider `C/C=C(\C)C(=O)OC[C@H]1O[C@@H](O[C@H]2[C@@H](O[C@H]3O[C@H](CO)[C@@H](O)[C@H](O)[C@H]3O[C@@H]3O[C@H](CO)[C@@H](O)[C@H](O)[C@H]3O)O[C@H](COC(=O)/C(C)=C/C)[C@@H](O)[C@@H]2O)[C@H](O)[C@@H](O)[C@@H]1O`, for which the outcome is “inactive [at 9.29 µM]”.
With `FC(F)(F)c1nnc2c(Sc3ccccc3)nc3ccc(Cl)cc3n12`, the Potency is 4.61 µM (active).
Still for that read-out and setting: for `COC(=O)C1=C[C@@H](O)[C@@H](O)[C@H](O[C@@H]2O[C@H](CO)[C@@H](O)[C@H](O)[C@H]2OC(=O)/C=C/c2ccccc2)C1` the value was “inactive”.
`O=C(O)c1ccncc1Nc1nn(CCN2CCC(F)(F)CC2)c2ccc(F)cc12`: the Potency entry is “inactive”.
With `CC(=O)N[C@H]1[C@H](O[C@H]2CC[C@]3(C)C4CC=C5[C@@H]6CC(C)(C)CC[C@]6(C(=O)O)[C@H](O)C[C@@]5(C)[C@]4(C)CC[C@H]3C2(C)C)O[C@H](CO)[C@@H](O)[C@@H]1O` (stereo partly drawn), the Potency entry is “inactive”.
Consider `C=C1C2(C)CC3C4(C)OC(C5OC56C4=CC(=O)OC6(C)C)C3(C)C13C(=O)OC(C)C3(O)C2=O` (stereo not drawn), for which the Potency entry was “inactive”.
For the molecule `COc1c(O[C@@H]2O[C@H](CO)[C@@H](O)[C@H](O)[C@H]2O)c(CCC(=O)O)cc2ccoc12`, the Potency entry is “inactive”.
For the molecule `O=C(O)c1ccnc2cc(-c3nc4ccccc4n3CCN3CCCCC3)sc12`, the Potency entry was “inactive”.
Regarding `COC(=O)C(Cc1ccccc1)NC(=O)c1ccccc1` (stereo not drawn), the Potency result is “inactive”.
`CC1(C)CC[C@]2(C(=O)O[C@@H]3O[C@H](CO)[C@@H](O)[C@H](O)[C@H]3O)CC[C@]3(C)C(=CCC4[C@@]5(C)C[C@@H](O)[C@H](O)[C@@](C)(CO)C5[C@H](O)C[C@]43C)C2C1` (stereo partly drawn): the Potency entry is “inactive”.
As for `Cc1oc2nc3c(c(NC(=O)CN4CCCC4=O)c2c1C)CCCC3`, the Potency result is “inactive”.
The same measure, in the same setting: for `COc1cc(O)c2c(c1Cl)CC(C)OC2=O` (stereo not drawn) the value was “inactive”; for `CN(C)CCC[C@]1(c2ccc(F)cc2)OCc2cc(C#N)ccc21`, “inactive”.
